Experimental data taken from PubChem BioAssay (NCATS).
Several values for one entry are separate records, joined by “and”; a condition that tells them apart may be missing. Equal entries are not always repeated. Results filed as inconclusive are left out. Where a call stands in place of a potency, no number is given. Activity calls are given as the source filed them. Unless noted, calls follow the shape of the dose curve; as a rule, active = well fitted curve in the direction sought with a large enough effect; inconclusive = small, poorly fitted or top-dose-only effect, or another doubt; inactive = no such curve, though single readings can be large; an effect the other way counts as inactive or inconclusive.

Columns and labels:
[1] = target: Calcium and integrin-binding protein 1 (Homo sapiens) (UniProt Q99828); assay: Validation qHTS for Identification of Calcium Integrin Binding protein 1 (CIB1) Competitor (AID 1508618)
Outline: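 Displacement of FITC-alphaIIb peptide (100 nM) from CIB1-GST (1 uM) is monitored by polarization in quantitative HTS format; buffer carries 5 mM CaCl2 and 125 mM NaCl at pH 7.4, incubations are at room temperature.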

[2] = target: Calcium and integrin-binding protein 1 (Homo sapiens) (UniProt Q99828); assay: Primary qHTS for Identification of Calcium Integrin Binding Protein 1 (CIB1) Competitor (AID 1508620);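 also: GST tagged CIB1 binding a fluorescein labelled alphaIIb integrin peptide tracer; top concentration of the series differs between compounds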
Outline: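 Fluorescence polarization competition: GST-tagged CIB1 (1 uM final) preincubated with compound 15 min at room temperature, then FITC-labelled alphaIIb peptide (100 nM final) added. After 15 min at room temperature, polarization read at Ex 480/Em 540.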

[3] = A High-Content qHTS Against Drug Library for the Identification of Small Molecules that Inhibit DYT1 Early Onset Primary Dystonia-Associated Cell Pathology (AID 1645839; calls by dose curve; also: series mostly up to about 46 µM)
Outline: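 Flp-In T-REx 293 cells with tetracycline-inducible EGFP-delE hTOR1A (WT EGFP-hTOR1A as reference), 800 cells/well; compound added with tetracycline, 48 h at 37 C. Fixed, permeabilized cells imaged; %pathology (punctate TorsinA) primary, cell count counterscreen.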

[4] = target: Papain (Carica papaya) (UniProt P00784); assay: Primary qHTS assay for inhibitors of the protease papain (AID 1645873);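 also: papain turnover of Z-FR-AMC read as the AMC fluorescence gain over 10 min; series mostly up to about 50 µM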
[5] = Primary qHTS for small molecule stabilizers of the endoplasmic reticulum resident proteome: Secreted ER Calcium Modulated Protein (SERCaMP) assay (AID 1508630); also: potency is read from the fitted curve at half-maximal effect
Outline: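 GLuc-SERCaMP-expressing SH-SY5Y cells, pretreated 16 h with compound, are challenged with thapsigargin to empty ER calcium stores; after 4 h, coelenterazine is added directly to the medium and luminescence is imaged.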

[6] = target: Cytochrome P450 2D6 (Homo sapiens) (UniProt P10635); assay: Cytochrome P450 family 2 subfamily D member 6 (CYP2D6) small molecule antagonists: luciferase biochemical (cell-free) qHTS assay (AID 1645840; active = well fitted curve in the direction sought with a large enough effect in the repeat runs; an effect the other way counts as inactive or inconclusive; also: nearly all actives have a fitted effect of over 55% in size; also: potency is read from the fitted curve at half-maximal effect)
Outline: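 P450-Glo luminescent screen: recombinant CYP2D6 enzyme–proluciferin substrate mix preincubated with compound 10 min at room temperature, then NADPH regeneration added for 1 h at room temperature. Detection reagent added for 20 min; luciferin light read as relative luminescence units.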

[7] = target: Cytochrome P450 2C9 (Homo sapiens) (UniProt P11712); assay: Cytochrome P450 family 2 subfamily C member 9 (CYP2C9) small molecule antagonists: luciferase biochemical (cell-free) qHTS assay (AID 1645842; active = well fitted curve in the direction sought with a large enough effect in the repeat runs; an effect the other way counts as inactive or inconclusive; also: nearly all actives have a fitted effect of over 55% in size; also: potency is read from the fitted curve at half-maximal effect)
Outline: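 Luminescence, after 20 min with luciferin detection reagent, reflected CYP2C9 turnover during a 1 h NADPH-driven reaction at 37C. Enzyme-substrate mix contained 0.4% bovine serum albumin and was preincubated with compound 10 min at room temperature.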

[8] = target: Rap guanine nucleotide exchange factor 3 (Homo sapiens) (UniProt O95398); assay: Confirmatory qHTS for antagonist of cAMP-regulated guanine nucleotide exchange factor 3 (EPAC1) (AID 1645880); also: nearly all actives have a fitted effect of over 55% in size
Outline: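 Nucleotide exchange uses 100 nM EPAC1, 250 nM RAP1B-BODIPY-GDP and 50 uM GDP, with compounds in a concentration-titration series. After 5 min at room temperature, fluorescence (480 nm ex/540 nm em) is read every 5 min for 30 min. Data are normalized to control ATA and DMSO.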

[9] = target: Rap guanine nucleotide exchange factor 3 (Homo sapiens) (UniProt O95398); assay: Confirmatory qHTS for agonist of cAMP-regulated guanine nucleotide exchange factor 3 (EPAC1) (AID 1645881); also: nearly all actives have a fitted effect of over 75% in size; also: potency is read from the fitted curve at half-maximal effect
[10] = Primary qHTS for inhibitors of nuclear receptor binding SET domain protein 2 (NSD2) in an isogenic RCH-ACV NSD2 p.E1099K mutant (9B) (AID 1645876); also: nearly all actives have a fitted effect of over 70% in size; also: potency is read from the fitted curve at half-maximal effect
[11] = Primary qHTS for inhibitors of nuclear receptor binding SET domain protein 2 (NSD2) in an RCH-ACV wild type WT cells (2C) (AID 1645877); also: nearly all actives have a fitted effect of over 70% in size; also: potency is read from the fitted curve at half-maximal effect
[12] = target: Rap guanine nucleotide exchange factor 4 (Homo sapiens) (UniProt Q8WZA2); assay: Confirmatory qHTS for agonist of cAMP-regulated guanine nucleotide exchange factor 4 (EPAC2) (AID 1645884);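 also: nucleotide exchange releases bodipy-GDP from Rap1 and this lowers its fluorescence; nearly all actives have a fitted effect of over 65% in size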
[13] = target: Rap guanine nucleotide exchange factor 4 (Homo sapiens) (UniProt Q8WZA2); assay: Confirmatory qHTS for antagonist of cAMP-regulated guanine nucleotide exchange factor 4 (EPAC2) (AID 1645885); also: nearly all actives have a fitted effect of over 25% in size; also: potency is read from the fitted curve at half-maximal effect
[14] = target: Rap guanine nucleotide exchange factor 3 (Homo sapiens) (UniProt O95398); assay: Counterscreen qHTS for agonist of cAMP-regulated guanine nucleotide exchange factor 3 (EPAC1) (AID 1645889); also: nearly all actives have a fitted effect of over 40% in size
Outline: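 Rap1B–BODIPY-GDP (250 nM) with 50 uM GDP; compounds pin-transferred to 9.74 nM–152 uM final (activator) or from 7.32 nM upwards (inhibitor). Fluorescence Ex/Em 480/540 nm read at 5 and 30 min, then after adding cAMP or buffer, at room temperature.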

[15] = target: Catechol O-methyltransferase (Homo sapiens) (UniProt P21964); assay: Confirmatory Screen for Target Class Profiling of Small Molecule Inhibitors of Methyltransferases (AID 1745852); details: MTase-Glo luminescence, SAH detection, recombinant enzyme; measured here: COMT max response; stronger effect = lower value
[16] = Counterscreen qHTS for small molecule stabilizers of the endoplasmic reticulum resident proteome: GLuc-NoTag assay (AID 1508627); also: potency is read from the fitted curve at half-maximal effect
Outline: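 SH-SY5Y cells stably expressing constitutively secreted GLuc without SERCaMP tag, exposed to compound for 19 hr, then to 100 nM thapsigargin for 4 hr at 37C. Medium luciferase was read by coelenterazine luminescence without lysis.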

[17] = Confirmatory qHTS for small molecule stabilizers of the endoplasmic reticulum resident proteome: Secreted ER Calcium Modulated Protein (SERCaMP) assay (AID 1508628); also: potency is read from the fitted curve at half-maximal effect; nearly all actives have a fitted effect of over 40% in size
Outline: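 We seeded SH-SY5Y-GLuc-SERCaMP cells, added compounds (three concentrations in the primary run, eleven up to 76.6 uM in confirmation), incubated 16 h, depleted ER calcium with thapsigargin, and read luciferase 4 h later.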

[18] = Cell Viability qHTS for small molecule stabilizers of the endoplasmic reticulum resident proteome (AID 1508629); details: cell viability counter-screen, 100 nM thapsigargin for final 4 h;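 also: human SH-SY5Y neuroblastoma cells carrying the GLuc-SERCaMP reporter; compound exposure about 46 h in total before the viability read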

Chain of Rap guanine nucleotide exchange factor 4 (Homo sapiens) (Q8WZA2 whole entry, looked up): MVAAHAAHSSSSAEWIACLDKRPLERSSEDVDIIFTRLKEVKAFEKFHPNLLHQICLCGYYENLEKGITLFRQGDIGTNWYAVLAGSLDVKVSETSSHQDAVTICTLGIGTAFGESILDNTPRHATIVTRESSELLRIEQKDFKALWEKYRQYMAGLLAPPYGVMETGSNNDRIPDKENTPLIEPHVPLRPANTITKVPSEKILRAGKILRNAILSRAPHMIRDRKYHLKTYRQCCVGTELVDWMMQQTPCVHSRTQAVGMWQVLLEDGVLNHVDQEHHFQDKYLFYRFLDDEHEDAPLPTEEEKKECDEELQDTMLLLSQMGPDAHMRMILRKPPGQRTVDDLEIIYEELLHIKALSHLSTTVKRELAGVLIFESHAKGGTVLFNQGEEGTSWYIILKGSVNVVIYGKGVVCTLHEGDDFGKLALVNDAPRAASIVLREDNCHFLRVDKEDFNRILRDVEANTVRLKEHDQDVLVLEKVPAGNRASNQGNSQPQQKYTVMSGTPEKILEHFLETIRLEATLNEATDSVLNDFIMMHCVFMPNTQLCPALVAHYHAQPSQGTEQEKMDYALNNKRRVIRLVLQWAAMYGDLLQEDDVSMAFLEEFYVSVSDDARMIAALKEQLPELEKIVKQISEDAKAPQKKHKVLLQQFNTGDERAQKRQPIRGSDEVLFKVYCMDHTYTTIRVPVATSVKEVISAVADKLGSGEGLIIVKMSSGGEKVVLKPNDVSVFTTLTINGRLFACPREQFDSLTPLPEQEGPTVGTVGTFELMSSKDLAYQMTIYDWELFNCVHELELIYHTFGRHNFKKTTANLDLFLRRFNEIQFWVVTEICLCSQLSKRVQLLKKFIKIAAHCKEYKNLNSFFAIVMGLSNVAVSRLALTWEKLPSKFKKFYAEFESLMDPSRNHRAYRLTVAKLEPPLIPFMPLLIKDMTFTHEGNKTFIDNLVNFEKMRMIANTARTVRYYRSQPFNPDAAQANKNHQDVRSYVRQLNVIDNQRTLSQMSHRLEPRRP
Chain of Papain (Carica papaya) (P00784 whole entry, looked up): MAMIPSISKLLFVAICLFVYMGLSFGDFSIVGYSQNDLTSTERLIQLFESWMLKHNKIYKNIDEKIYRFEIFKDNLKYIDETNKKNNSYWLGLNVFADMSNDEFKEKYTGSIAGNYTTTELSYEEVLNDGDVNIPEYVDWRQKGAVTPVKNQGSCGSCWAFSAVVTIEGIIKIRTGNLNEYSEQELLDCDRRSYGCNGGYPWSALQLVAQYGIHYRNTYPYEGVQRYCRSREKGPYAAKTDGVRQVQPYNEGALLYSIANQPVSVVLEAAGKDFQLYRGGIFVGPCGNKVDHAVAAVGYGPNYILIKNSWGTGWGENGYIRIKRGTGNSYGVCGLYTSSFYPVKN
Chain of Cytochrome P450 2C9 (Homo sapiens) (P11712 whole entry, looked up): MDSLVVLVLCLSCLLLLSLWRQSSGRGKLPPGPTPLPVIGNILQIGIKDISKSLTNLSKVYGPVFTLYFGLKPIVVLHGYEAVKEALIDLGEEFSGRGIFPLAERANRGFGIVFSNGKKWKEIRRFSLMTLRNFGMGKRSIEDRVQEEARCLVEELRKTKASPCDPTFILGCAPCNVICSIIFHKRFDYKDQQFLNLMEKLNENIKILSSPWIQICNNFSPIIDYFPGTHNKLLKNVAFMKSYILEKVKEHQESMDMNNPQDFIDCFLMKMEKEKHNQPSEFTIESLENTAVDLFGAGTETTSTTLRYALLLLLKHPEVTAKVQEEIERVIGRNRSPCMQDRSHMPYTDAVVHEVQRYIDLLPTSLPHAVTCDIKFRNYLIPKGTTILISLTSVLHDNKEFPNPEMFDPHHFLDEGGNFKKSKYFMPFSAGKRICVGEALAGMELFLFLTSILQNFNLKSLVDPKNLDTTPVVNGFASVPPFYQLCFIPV
Chain of Cytochrome P450 2D6 (Homo sapiens) (P10635 whole entry, looked up): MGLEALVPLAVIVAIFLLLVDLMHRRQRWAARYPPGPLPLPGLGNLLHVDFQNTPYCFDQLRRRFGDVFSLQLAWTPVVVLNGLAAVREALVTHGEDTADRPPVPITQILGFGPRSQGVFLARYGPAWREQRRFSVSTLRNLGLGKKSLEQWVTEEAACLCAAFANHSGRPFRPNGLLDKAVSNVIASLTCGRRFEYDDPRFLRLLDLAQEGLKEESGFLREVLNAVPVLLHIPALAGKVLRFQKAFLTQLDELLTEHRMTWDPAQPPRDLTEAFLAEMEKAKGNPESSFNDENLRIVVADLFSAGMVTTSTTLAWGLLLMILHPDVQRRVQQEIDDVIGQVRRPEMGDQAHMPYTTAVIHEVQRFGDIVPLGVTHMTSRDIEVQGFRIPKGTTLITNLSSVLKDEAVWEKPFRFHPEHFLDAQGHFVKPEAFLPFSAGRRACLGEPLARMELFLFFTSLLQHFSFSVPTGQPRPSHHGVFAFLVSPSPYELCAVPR
Chain of Rap guanine nucleotide exchange factor 3 (Homo sapiens) (O95398 whole entry, looked up, the tested form may be a part): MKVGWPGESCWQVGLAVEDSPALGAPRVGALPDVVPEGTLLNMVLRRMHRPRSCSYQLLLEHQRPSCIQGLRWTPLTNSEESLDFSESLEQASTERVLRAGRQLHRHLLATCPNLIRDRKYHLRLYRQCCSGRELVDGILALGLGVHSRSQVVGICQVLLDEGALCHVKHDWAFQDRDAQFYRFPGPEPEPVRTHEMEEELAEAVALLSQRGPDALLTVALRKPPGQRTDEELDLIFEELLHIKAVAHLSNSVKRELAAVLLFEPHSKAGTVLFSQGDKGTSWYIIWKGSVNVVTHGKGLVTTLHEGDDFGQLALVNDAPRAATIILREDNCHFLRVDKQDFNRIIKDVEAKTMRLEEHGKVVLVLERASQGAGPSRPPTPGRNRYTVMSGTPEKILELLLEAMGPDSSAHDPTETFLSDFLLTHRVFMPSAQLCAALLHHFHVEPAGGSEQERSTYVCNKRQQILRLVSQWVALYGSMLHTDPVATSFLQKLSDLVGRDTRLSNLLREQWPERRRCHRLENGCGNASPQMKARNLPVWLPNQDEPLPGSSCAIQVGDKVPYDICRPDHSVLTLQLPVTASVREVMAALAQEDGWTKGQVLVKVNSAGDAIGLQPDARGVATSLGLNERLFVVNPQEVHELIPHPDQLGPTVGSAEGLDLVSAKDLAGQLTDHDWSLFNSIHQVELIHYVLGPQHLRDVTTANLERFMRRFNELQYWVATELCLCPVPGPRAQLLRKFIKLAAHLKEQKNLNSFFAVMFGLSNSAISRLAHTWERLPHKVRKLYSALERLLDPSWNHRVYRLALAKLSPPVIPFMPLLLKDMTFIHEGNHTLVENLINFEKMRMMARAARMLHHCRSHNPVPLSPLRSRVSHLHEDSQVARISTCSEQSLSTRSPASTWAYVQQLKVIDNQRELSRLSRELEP
Chain of Calcium and integrin-binding protein 1 (Homo sapiens) (Q99828 whole entry, looked up): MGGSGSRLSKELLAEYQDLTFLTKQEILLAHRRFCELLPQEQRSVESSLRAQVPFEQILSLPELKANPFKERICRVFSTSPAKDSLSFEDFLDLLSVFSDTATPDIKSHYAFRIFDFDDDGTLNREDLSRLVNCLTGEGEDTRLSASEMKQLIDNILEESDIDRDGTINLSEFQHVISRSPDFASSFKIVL
Chain of Catechol O-methyltransferase (Homo sapiens) (P21964 whole entry, looked up): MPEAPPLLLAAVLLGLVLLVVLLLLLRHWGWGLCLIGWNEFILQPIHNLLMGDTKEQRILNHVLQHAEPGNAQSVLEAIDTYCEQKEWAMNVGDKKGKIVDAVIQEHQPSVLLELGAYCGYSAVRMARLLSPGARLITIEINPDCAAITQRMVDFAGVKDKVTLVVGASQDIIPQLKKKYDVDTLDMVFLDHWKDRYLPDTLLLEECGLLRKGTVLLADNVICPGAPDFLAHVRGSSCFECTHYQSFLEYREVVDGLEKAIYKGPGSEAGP

CCCCNc1c(C(=O)OCC)c(C)nc2c1cnn2CC
outcome [1]: inactive
Potency [2]: inactive
Potency [3]: inactive
Potency [4]: inactive

CCOC(=O)C1=C(C)NC(C)=C(C(=O)OC)C1c1cccc([N+](=O)[O-])c1 (centres undefined)
Potency [2]: inactive
Potency [5]: inactive
Potency [3]: inactive
Potency [6]: 13.8 µM (active)
Potency [7]: 0.436 µM (active)
Potency [4]: inactive
outcome [8]: inactive
Potency [9]: inactive

C[C@]12C=CC(=O)C=C1CC[C@H]1[C@@H]3C[C@@H](O)[C@](O)(C(=O)CO)[C@@]3(C)C[C@H](O)[C@@]12F
Potency [5]: inactive
Potency [3]: inactive
Potency [6]: inactive
Potency [7]: inactive
Potency [4]: inactive
Potency [10]: inactive
Potency [11]: 1.68 µM (active)

CCOC(=O)C1=C(C)NC(C)=C(C(=O)OC)C1c1cccc(Cl)c1Cl (centres undefined)
Potency [2]: inactive
Potency [5]: inactive
Potency [9]: inactive
Potency [12]: inactive
Potency [13]: 49.4 µM (active) and 47.8 µM (active)
outcome [14]: inactive

CCCN1C[C@H](CSC)C[C@@H]2c3cccc4[nH]cc(c34)C[C@H]21
Potency [2]: inactive
Potency [5]: inactive
Potency [3]: inactive
Potency [6]: 0.055 µM (active)
Potency [4]: inactive
Potency [10]: inactive
activity [15]: -0.209%

CC(=O)Oc1cc(C(C)C)c(OCCN(C)C)cc1C
Potency [3]: inactive
Potency [6]: 8.71 µM (active)
Potency [7]: inactive
Potency [4]: inactive
Potency [10]: inactive
Potency [11]: inactive

Cc1ccc(Cl)c(Nc2ccccc2C(=O)O)c1Cl
Potency [2]: inactive
Potency [5]: inactive
Potency [6]: inactive

CN1C[C@H](C(=O)N[C@]2(C)O[C@@]3(O)[C@@H]4CCCN4C(=O)[C@H](Cc4ccccc4)N3C2=O)C[C@@H]2c3cccc4[nH]cc(c34)C[C@H]21
Potency [2]: inactive
Potency [16]: inactive
Potency [17]: 25.1 µM (active)
Potency [4]: inactive

CO[C@@]1(NC(=O)CSCC#N)C(=O)N2C(C(=O)O)=C(CSc3nnnn3C)CS[C@@H]21
outcome [1]: inactive
Potency [5]: inactive
Potency [3]: inactive
Potency [6]: inactive
Potency [7]: inactive
Potency [10]: inactive
Potency [11]: inactive

CCN(CC)CCCN(c1ccccc1)C1Cc2ccccc2C1
outcome [1]: inactive
Potency [16]: inactive
Potency [17]: 39.8 µM (active)
Potency [6]: 0.0389 µM (active)
Potency [7]: inactive
Potency [4]: inactive

CCCC(C(=O)OCCN(CC)CC)(c1ccccc1)c1ccccc1
Potency [2]: inactive
Potency [16]: 17.8 µM (active)
Potency [6]: 0.0347 µM (active)
Potency [7]: 6.17 µM (active)
Potency [4]: inactive
Potency [10]: 13.3 µM (active)
Potency [11]: 11.9 µM (active)

CCN(CC)CCOCCOC(=O)C1(c2ccccc2)CCCC1
outcome [1]: inactive
Potency [2]: inactive
Potency [3]: inactive
Potency [7]: inactive
Potency [4]: inactive
Potency [10]: inactive

CC(C)NCC(O)c1cc(O)cc(O)c1 (centres undefined)
outcome [1]: inactive
Potency [5]: inactive
Potency [3]: inactive
Potency [4]: inactive
Potency [10]: inactive
Potency [11]: inactive

CNCCCN1c2ccccc2CCc2ccccc21
outcome [1]: inactive
Potency [2]: inactive
Potency [4]: inactive

Cc1nnc(SCC2=C(C(=O)O)N3C(=O)[C@@H](NC(=O)Cn4cnnn4)[C@H]3SC2)s1
Potency [5]: inactive
Potency [3]: inactive
Potency [4]: inactive
Potency [10]: inactive

CNCCC(Oc1ccccc1OC)c1ccccc1 (centres undefined)
outcome [1]: inactive
Potency [2]: inactive
Potency [6]: 1.74 µM (active)
Potency [4]: inactive

C[C@H](CS)C(=O)N1CCC[C@H]1C(=O)O
Potency [5]: inactive
Potency [3]: inactive
Potency [6]: inactive
Potency [10]: inactive
Potency [11]: inactive

CC(=O)[C@]1(O)Cc2c(O)c3c(c(O)c2[C@@H](O[C@H]2C[C@H](N)[C@H](O)[C@H](C)O2)C1)C(=O)c1ccccc1C3=O
outcome [1]: inactive
Potency [5]: inactive
Potency [6]: 17.4 µM (active)
Potency [7]: inactive
Potency [4]: inactive
Potency [10]: 0.8 nM (active) and 41.7 nM (active)
Potency [11]: 0.9 nM (active) and 37.2 nM (active)
outcome [8]: inactive
Potency [9]: 63 µM (active) and 70.6 µM (active)
Potency [13]: inactive

Cc1nc2sccn2c(=O)c1CCN1CCC(=C(c2ccc(F)cc2)c2ccc(F)cc2)CC1
Potency [2]: inactive
Potency [16]: inactive
max response [18]: -2.38% (inactive)
Potency [6]: 3.09 µM (active)
Potency [4]: inactive
outcome [8]: inactive
Potency [9]: inactive
Potency [12]: inactive
Potency [13]: 44.1 µM (active)

Cc1ccc(/C(=C\CN2CCCC2)c2ccccn2)cc1
outcome [1]: inactive
Potency [2]: inactive
Potency [3]: inactive
Potency [4]: inactive
Potency [10]: inactive

COc1cc2c(cc1OC)-c1cc(=Nc3c(C)cc(C)cc3C)n(C)c(=O)n1CC2
outcome [1]: inactive
Potency [2]: inactive
Potency [6]: 12.3 µM (active)
Potency [7]: 0.49 µM (active)
Potency [10]: 15 µM (active)
Potency [11]: 15 µM (active)
Potency [9]: inactive
Potency [13]: 44.1 µM (active)

OC(CCN1CCCCC1)(c1ccccc1)C1CCCCC1 (centres undefined)
Potency [16]: inactive
Potency [17]: 35.5 µM (active)
max response [18]: 13.7% (inactive)
Potency [6]: 1.74 µM (active)
Potency [7]: inactive
Potency [4]: inactive

NC(=Nc1ccccc1)Nc1ccccc1
Potency [2]: inactive
Potency [16]: inactive
Potency [17]: 3.55 µM (active) and 5.62 µM (active) and 355 nM (active)
max response [18]: 21.8% (inactive)
Potency [5]: 3.16 µM (active)
Potency [3]: inactive
Potency [6]: 461 nM (active) and 1.55 µM (active)
Potency [11]: inactive
